52 molecules from PubChem BioAssay (NCATS) can be followed below.

Where “and” joins values, the source holds several entries; their conditions need not be identical. Equal values may be shown once. Records with an inconclusive call do not appear. A structure can be active in one record and inactive in another. Calls of active or inactive are those of the source. Calls come from the whole dose curve; as a rule, active = well fitted curve in the direction sought with a large enough effect; inconclusive = small, poorly fitted or top-dose-only effect, or another doubt; inactive = no such curve, though single readings can be large; an effect the other way counts as inactive or inconclusive.

Assay [1] deals with Cytochrome P450 3A7 (Homo sapiens) (UniProt P24462). The experiment in a line: Cytochrome P450 family 3 subfamily A member 7 (CYP3A7) small molecule antagonists: luciferase biochemical qHTS assay (AID 1963596). Note: % is set by controls: 0 for no effect and ±100 for the full control effect; nearly all actives have a fitted effect of over 40% in size. In short, it runs like this:
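Enzyme-substrate mix + cpd (DMSO), 10 min RT; + NADPH regen system, 1 h RT; + luciferin detection reagent, 20 min RT; luminescence read. Proluciferin substrate, P450-Glo format, 1536-well qHTS.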
For orientation: qHTS replaces the single test concentration by a dilution series.

The nature of assay [2]: Viability qHTS for spleen associated tyrosine kinase inhibitor (SYKi) naive MV4-11 cells (AID 1963823). Note: nearly all actives have a fitted effect of over 40% in size. Note: potency is the fitted concentration of half-maximal effect. In a few lines:
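qHTS, SYK inhibitor-naive MV4-11; 500 cells/well; 72 hr compound exposure, 37 C; CellTiter-Glo added, 10 min RT; luminescence read.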

Assay [3] can be described thus: Viability qHTS for spleen associated tyrosine kinase inhibitor (SYKi) drug resistant MV4-11 cells (AID 1963824). Note: nearly all actives have a fitted effect of over 35% in size. Note: potency is the fitted concentration of half-maximal effect. In short, it runs like this: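 CellTiter-Glo luminescence, read 10 min after reagent addition, reports viability after a 72 hr compound exposure. Cells are an MV4-11 line made resistant to SYK inhibition, seeded at 500 per well onto compound-containing plates.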

Assay [4] can be described thus: Quantitative highthroughput screen to assess conditional lethalithy of NOMO1 cells grown in RPMI1640 with untreated serum (RPMI+s) (AID 1963876).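 For Viability: 100% = DMSO wells and 0% = empty wells without cells.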 Note: nearly all actives have a fitted effect of over 35% in size. Note: potency is the fitted concentration of half-maximal effect. In short, it runs like this:
(§1)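 Each medium arm—HPLM with 10% dialyzed FBS, or RPMI1640 with 5 mM glucose and 10% untreated or dialyzed FBS—was screened against an 11-point, 3-fold compound titration for 48 h at 37 °C, with CellTiter-Glo luminescence as endpoint.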

The nature of assay [5]: Cellular viability qHTS for adrenocortical cancer (ACC) cell line SW-13 (AID 1963989).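 Note: cells grown in serum-free medium with ITS supplement; % is set by controls: 0 for no effect and ±100 for the full control effect; nearly all actives have a fitted effect of over 65% in size.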 The note with it: SW-13 ACC cells viability, CellTiter-Glo, 48 h; activity (max response): stronger effect = lower value. In a few lines:
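Viability was read as CellTiter-Glo luminescence after 48 h compound treatment (up to 46 uM final) of SW-13 cells grown serum-free; titration curves were fit with a four-parameter logistic model to give IC50 and efficacy.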

Assay [6] is described as follows: Cellular viability qHTS for adrenocortical cancer (ACC) cell line NCI-H295R (AID 1963990).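 Note: 0% = DMSO only wells and -100% = full killing with cytotoxic reference compound; nearly all actives have a fitted effect of over 60% in size.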 In short, it runs like this: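 CellTiter-Glo ATP luminescence, read 48 h after compound addition, measured viability of NCI-H295R adrenocortical cells grown serum-free with ITS. Final concentrations spanned up to 46 uM. Data normalized to DMSO and doxorubicin, fitted for IC50 and maximal response.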

The nature of assay [7]: Quantitative highthroughput screen to assess conditional lethalithy of NOMO1 cells grown in Human Plasma-Like Medium with dialyzed fetal bovine serum (HPLM+ds) (AID 1963878).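 Note: 100% = DMSO wells and 0% = empty wells on each plate; nearly all actives have a fitted effect of over 35% in size.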 In a few lines:
as §1

The nature of assay [8]: Quantitative highthroughput screen to assess conditional lethalithy of P12 Ichikawa cells grown in RPMI1640 with dialyzed fetal bovine serum (RPMI+ds) (AID 1963880).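 Note: 100% = DMSO wells and 0% = empty wells on each plate; nearly all actives have a fitted effect of over 35% in size.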 The note with it: Potency: P12-Ichikawa viability. In short, it runs like this: as §1
Assay [9] is described as follows: Quantitative highthroughput screen to assess conditional lethalithy of P12 Ichikawa cells grown in RPMI1640 with untreated serum (RPMI+s) (AID 1963881). To be noted: Potency: viability. In a few lines:
as §1

Assay [10] is described as follows: Quantitative highthroughput screen to assess conditional lethalithy of P12 Ichikawa cells grown in Human Plasma-Like Medium with dialyzed fetal bovine serum (HPLM+ds) (AID 1963879). To be noted: Potency: viability. In a few lines: as §1
A short description of assay [11]: Quantitative highthroughput screen to assess conditional lethalithy of SEM cells grown in RPMI1640 with dialyzed fetal bovine serum (RPMI+ds) (AID 1963884). In short, it runs like this: as §1
Assay [12] in a line: Quantitative highthroughput screen to assess conditional lethalithy of NOMO1 cells grown in RPMI1640 with dialyzed fetal bovine serum (RPMI+ds) (AID 1963877).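 Note: series mostly up to about 46 µM; 100% = DMSO control wells and 0% = empty wells; nearly all actives have a fitted effect of over 30% in size.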 In a few lines:
as §1

Assay [13] can be described thus: Quantitative highthroughput screen to assess conditional lethalithy of SEM cells grown in Human Plasma-Like Medium with dialyzed fetal bovine serum (HPLM+ds) (AID 1963882). In short, it runs like this: as §1

Chain of Cytochrome P450 3A7 (Homo sapiens) (P24462 whole entry, looked up): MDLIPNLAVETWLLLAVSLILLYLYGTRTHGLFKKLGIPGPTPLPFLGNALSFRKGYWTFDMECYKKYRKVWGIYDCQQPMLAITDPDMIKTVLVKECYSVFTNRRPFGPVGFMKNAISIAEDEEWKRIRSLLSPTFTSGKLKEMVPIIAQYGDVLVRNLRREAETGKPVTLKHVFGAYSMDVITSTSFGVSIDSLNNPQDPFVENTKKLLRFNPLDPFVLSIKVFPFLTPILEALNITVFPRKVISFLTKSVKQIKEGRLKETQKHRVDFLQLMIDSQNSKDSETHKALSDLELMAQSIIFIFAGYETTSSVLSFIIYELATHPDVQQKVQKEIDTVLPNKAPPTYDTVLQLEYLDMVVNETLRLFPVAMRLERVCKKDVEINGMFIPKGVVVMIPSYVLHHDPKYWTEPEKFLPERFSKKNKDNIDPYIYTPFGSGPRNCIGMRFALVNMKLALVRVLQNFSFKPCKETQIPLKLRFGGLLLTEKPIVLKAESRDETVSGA

As for `CCN(CC)N(O)N=O`, the Potency result in assay [1] is “inactive”.

For the molecule `NCCS[As](SCCN)c1ccc(Nc2nc(N)nc(N)n2)cc1`, the Potency result in assay [1] was “inactive”.

As for `CCNC(C)Cc1cccc(C(F)(F)F)c1` (stereo not drawn), the Potency entry in assay [1] is “inactive”.

With `Cn1c(CCCC(=O)O)nc2cc(N(CCCl)CCCl)ccc21`, the Potency result in assay [1], in assay [4] and in [6] was “inactive” throughout. For the same molecule, the Potency entry in [2] is “inactive and 11.8 µM (active)”; in assay [3] it was “inactive and 11.8 µM (active)”. For the same molecule, in assay [5], the activity (max response) is 2.81% (inactive) and -9.72% (inactive).

For the molecule `N#Cc1cn([C@@H]2O[C@H](CO)[C@H](O)[C@@H]2O)c2ncnc(N)c12`, the Potency entry in assay [1] is “inactive”.

As for `Cc1c(Cl)cccc1S(=O)(=O)Nc1nc(CC(=O)N2CCN(C)CC2)cs1`, the Potency entry in assay [1], in [2] and in assay [3] was “inactive” throughout.

With `CNC(C)[C@@H](O)c1ccc(O)cc1` (stereo partly drawn), the Potency entry in assay [1] is “inactive”.

Consider `c1cncc(OC[C@@H]2CCN2)c1`, for which the Potency result in assay [1], in [2] and in [3] was “inactive” in each case.

As for `C#CC(C)(O)CC` (stereo not drawn), the Potency result in assay [1] is “inactive”.

In the case of `C=CCC1(CC(C)C)C(=O)NC(=O)NC1=O`, the Potency result in [1] was “inactive”.

Regarding `COc1ccsc1CNCC[C@@]1(c2ccccn2)CCOC2(CCCC2)C1`, the Potency entry in assay [1], in assay [2] and in [3] was “inactive” each time.

Consider `O=C(N1CCCCC1Cc1ccccc1)n1cc(-c2ccc(-c3ccccc3)cc2)nn1` (stereo not drawn), for which the Potency result in [1] is “inactive”.

In the case of `Cc1ccccc1CN1CCC(N2CCC(n3c(=O)[nH]c4ccccc43)CC2)CC1`, the Potency result in assay [1] was “inactive”.

For `CN1C(=O)C(Cc2ccc3ccccc3c2)N=C(c2ccc(O)cc2)c2cc(Cl)ccc21` (stereo not drawn), the Potency entry in [1] is “inactive”. For the same molecule, the Potency in assay [2] was 20.6 µM (active); in [3], 13 µM (active).

As for `O=C(N1CCOCC1)N1CCN(c2ccc(Cl)cc2)CC1`, the Potency entry in [1] was “inactive”.

`CC(C)(N)Cc1ccccc1`: the Potency result in [1] is “inactive”.

Regarding `CCCCCn1cc(C(=O)c2cccc3ccccc23)c2ccccc21`, the Potency entry in assay [1] was “inactive”.

As for `NCCCCCNC1(c2ccccc2)CCCCC1`, the Potency result in [1] is “inactive”.

As for `CCCC(C)(COC(N)=O)COC(=O)NC(C)C` (stereo not drawn), the Potency result in assay [1], in assay [2], in assay [3], in [4], in assay [7] and in [8] was “inactive” in each case. Moreover, the Potency result in [9] and in assay [6] was “inactive” throughout. For the same molecule, in assay [5], the activity (max response) is 8.8% (inactive).

For the molecule `N#Cc1ccc([C@H]2CCCC[C@H]2O)cc1C(F)(F)F`, the Potency entry in assay [1] is “inactive”.

For `NCC(O)c1cccc(O)c1` (stereo not drawn), in [1], the Potency result is “inactive”.

In the case of `CCCCCCCCOC(=O)c1ccccc1C(=O)OCCCCCCCC`, the Potency result in assay [1] was “inactive”.

On to `O=C(CC1NCCC[C@H]1O)Cn1cnc2cc(Br)c(Cl)cc2c1=O` (stereo partly drawn), for which the Potency result in [1] was “inactive”.

With `CCNCC(O)c1cccc(O)c1` (stereo not drawn), the Potency entry in [1] was “inactive”.

With `CC(Cc1ccccc1)NC=O` (stereo not drawn), in assay [1], the Potency result is “inactive”.

As for `C=CCN1CCC23c4c5ccc(O)c4O[C@H]2C(=O)CC[C@@]3(O)C1C5` (stereo partly drawn), the Potency entry in assay [1] was “inactive”.

In the case of `Cc1sc2c(c1C)C(c1ccc(Cl)cc1)=NC(CC(=O)Nc1ccc(O)cc1)c1nnc(C)n1-2` (stereo not drawn), in assay [1], the Potency result was “inactive”. Moreover, the Potency was 0.148 µM (active) in assay [2] and 0.105 µM (active) in assay [3].

As for `CN(C)CCc1c[nH]c2ccc(CN3CCN(C)S3(=O)=O)cc12`, the Potency entry in assay [1] was “inactive”.

In the case of `CCOc1cc(C=O)ccc1O`, the Potency entry in [1] was “inactive”.

Consider `CNC(=O)NC(O)C(Cl)(Cl)Cl` (stereo not drawn), for which the Potency result in assay [1], in assay [2] and in assay [3] was “inactive” throughout.

`CN=C(NS(=O)(=O)c1ccc(Cl)cc1)N1C[C@H](c2ccccc2)C(c2ccc(Cl)cc2)=N1`: in [1], the Potency result is “inactive”. Moreover, the Potency in [2] was 20.6 µM (active).

Turning to `CCN1CCN(C(c2ccc(Cl)cc2)c2ccc(Cl)cc2)CC1`, in assay [1], the Potency result was “inactive”.

For `O=C1CC[C@@]2(O)[C@H]3Cc4ccc(O)c5c4[C@@]2(CCN3CC2CC2)[C@H]1O5`, the Potency entry in assay [1], in assay [2], in [3], in [10], in [9] and in [11] was “inactive” throughout. In addition, the Potency result in assay [6] is “inactive”. The Potency in assay [4] is 7.43 µM (active). Moreover, in assay [5], the activity (max response) was 9.15% (inactive) and -5.08% (inactive).

As for `CCCCc1ccc(C(=O)O)nc1`, the Potency result in [1] is “inactive”.

Consider `O=C(O)CCCOc1ccc(Cl)cc1Cl`, for which, in assay [1], the Potency entry was “inactive”.

Turning to `CC(N)Cc1c[nH]c2ccccc12` (stereo not drawn), the Potency result in assay [1] and in [2] was “inactive” in each case.

`O=[As]O[As]=O` (stereo not drawn): the Potency result in [1] was “inactive”.

As for `CCCCNC(C)(C)[P+](=O)O`, the Potency entry in [1] is “inactive”.

Turning to `CCS(=O)(=O)C(C)(C)S(=O)(=O)CC`, the Potency result in assay [1], in assay [2], in [3] and in assay [6] was “inactive” throughout. The activity (max response) in assay [5] was -10.9% (inactive).

For `CCC1(CC)C(=O)C=CNC1=O`, the Potency entry in assay [1], in assay [2], in assay [3] and in assay [6] was “inactive” throughout. For the same molecule, in assay [5], the activity (max response) was 0.834% (inactive).

For `CC(Cc1ccccc1)N(C)Cc1ccco1` (stereo not drawn), the Potency entry in assay [1], in assay [2], in [3] and in assay [6] was “inactive” each time. Besides, the activity (max response) in [5] was -0.53% (inactive).

Turning to `CCN(Cc1ccc(Cl)nc1)/C(=C/[N+](=O)[O-])NC`, the Potency entry in assay [1], in assay [2], in assay [3] and in assay [6] was “inactive” throughout. The activity (max response) in [5] was 3.71% (inactive).

As for `Cc1ccc(Cl)c(O)c1`, the Potency entry in assay [1], in [2], in assay [3] and in assay [6] was “inactive” throughout. Besides, the activity (max response) in assay [5] was 12.5% (inactive).

Consider `NC(=O)OCCCc1ccccc1`, for which the Potency entry in [1], in assay [2], in assay [3] and in assay [6] was “inactive” throughout. Moreover, in [5], the activity (max response) was 11.5% (inactive).

With `NCc1cccnc1`, the Potency entry in assay [1], in [2], in assay [3] and in assay [6] was “inactive” each time. In [5], the activity (max response) was 4.01% (inactive).

For `CC(C)N(CCNC(=O)CN1CCCC1=O)C(C)C`, the Potency result in assay [1], in assay [2], in [3], in [12], in assay [7] and in [9] was “inactive” throughout. In addition, the Potency entry in assay [13] and in assay [11] was “inactive” throughout.

As for `O=C(O)C(Cl)Cl`, the Potency entry in assay [1], in assay [2] and in assay [3] was “inactive” in each case. In assay [5], the activity (max response) was 11.1% (inactive).

`O=C(O)c1ccc(=O)[nH]c1`: the Potency entry in assay [1], in assay [2], in assay [3] and in assay [6] was “inactive” in each case. In addition, the activity (max response) in [5] was 7.49% (inactive).

With `C[C@H]1C(=O)O[C@@H]2CCN3CC=C(COC(=O)[C@](C)(O)[C@]1(C)O)[C@H]23`, the Potency result in assay [1], in assay [2] and in assay [3] was “inactive” throughout. The activity (max response) in assay [5] is -4.54% (inactive).

For `CN1[C@@H]2CC[C@H]1CC(OC(=O)c1cc(Cl)cc(Cl)c1)C2` (stereo partly drawn), the Potency entry in [1], in assay [2] and in assay [3] was “inactive” throughout. Also, the activity (max response) in assay [5] was -16.8% (inactive).

`C=CCN1CC[C@]23c4c5ccc(O)c4O[C@H]2C(=O)CC[C@@]3(O)[C@H]1C5`: the Potency result in assay [1], in [2], in assay [3] and in assay [6] was “inactive” in each case. For the same molecule, in assay [5], the activity (max response) is -2.59% (inactive).

As for `CCCC[N+]1(C)[C@@H]2CC(OC(=O)[C@H](CO)c3ccccc3)C[C@H]1[C@@H]1O[C@@H]12` (stereo partly drawn), the Potency result in [1], in [2], in assay [3] and in assay [6] was “inactive” each time. In assay [5], the activity (max response) was 15.3% (inactive).
